# Assay results from PubChem BioAssay (NCATS).
# Results filed as inconclusive are left out. A number with no mark means an inactive call. The call rests on the fitted dose curve; in most records, active means well fitted cell-killing curve with a large enough effect; inconclusive means small, poorly fitted or top-dose-only effect, or effect the other way; inactive means flat fitted curve, though single readings scatter. *1 amine or outer side, *2 acyl side, *3 side chain or, on linkers, in order; H or OH if unused. Where a SMILES comes first, the peptide text is derived from it. [ ]: non-standard residue; d: D form. X13 = O=C(C(CC(O)CO)O[*:1])[*:2]; NMeV = CN[CH](C(=O)O)C(C)C; NMeA = CN[CH](C)C(=O)O; βAla = NCCC(=O)O
# Tested on: CASKI
# Experiment: Primary qHTS to identify gynecologic anti-cancer compounds using libraries of approved drugs and bioactive compounds (AID 1345084); further: nearly all actives have a fitted effect of over 55% in size
# Conditions: Gynecologic cancer cell panel viability, ATPlite luminescence, 48 h; series mostly up to 57.5 µM; activity change, negative = cytotoxicity: at the top concentration
# In short: (§1)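 Cytotoxicity screen measuring ATP content by luciferase luminescence. Each compound is applied at five concentrations for 48 h at 37 C with 5% CO2.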
# On the % scale 0 is the no-effect control and ±100 the full control effect.
row,Structure (SMILES),"activity change, negative = cytotoxicity"
1,CCCC/C=C\CCCCCc1cc(=O)c2ccccc2n1C,-3.95% [at 38.5 µM]
2,Cn1cc(Nc2cnccc2C(=O)O)c2cccnc21,8.33%
3,C[C@H]1[C@H](C)C[C@@H](C(=O)O)C2CC[C@]3(C)C(=CC[C@@H]4[C@@]5(C)CC[C@H](O)C(C)(C)[C@@H]5CC[C@]43C)[C@@H]21 (stereo partly specified),2.18%
4,C=CC(C)(O)CC/C=C(\C)C(=O)O[C@@H]1[C@@H](O)[C@H](OC(C)(C=C)CC/C=C(\C)C(=O)O)O[C@H](CO)[C@H]1OC(=O)/C(C)=C/CCC(C)(O)C=C (stereo partly specified),-4.59% [at 25.3 µM]
5,CC1(C)CC[C@]2(C(=O)O[C@@H]3O[C@H](CO)[C@@H](O)[C@H](O)[C@H]3O)CC[C@]3(C)C(=CCC4[C@@]5(C)CC[C@H](O[C@@H]6O[C@H](C(=O)O)[C@@H](O)[C@H](O)[C@H]6OC6OC(CO)C(O)C(O)C6O)C(C)(C)C5CC[C@]43C)[C@@H]2C1 (stereo partly specified),2.93% [at 11.6 µM]
6,COc1cccc(C)c1C(=O)O[C@@H]1C[C@H](O[C@H]2[C@H](O)C[C@H](O[C@@H]3CCC[C@H]4[C@H]3C=C[C@@H]3CCCC/C=C/[C@H]5C=C(C(=O)O)[C@@H](C)C[C@@]56OC(=O)C(=C6O)OC(=O)[C@@]34C)O[C@@H]2C)O[C@H](C)[C@H]1O,10.4% [at 11.6 µM]
7,CC(C)CC(=O)OC[C@@]1(O)C[C@@]23CC[C@H]4[C@@](C)(CCC[C@@]4(C)C(=O)O)[C@@H]2CC[C@@H]1C3,-13% [at 25.3 µM]
8,C=C[C@H]1[C@H](O[C@@H]2O[C@H](CO)[C@@H](O)[C@H](O)[C@H]2O)OC=C(C(=O)OC)[C@H]1CC=O,-1.66% [at 38.5 µM]
9,C=C1C(=O)OC2CC(COC(=O)C(C)C)=C(C(C)CCCOC(C)=O)[C@@H](OC(C)=O)C12 (stereo partly specified),-3.13% [at 25.3 µM]
10,CC1=C2C(=O)C=C(CO[C@@H]3O[C@H](CO)[C@@H](O)[C@H](O)[C@H]3O)[C@@H]2[C@H]2OC(=O)[C@H](C)[C@@H]2[C@@H](O)C1,-6.78% [at 25.3 µM]
11,C=C1C(=O)O[C@@H]2CC(C)=C([C@@H](C)CCCOC(C)=O)[C@@H](O)[C@H]12,29.7% [at 38.5 µM]
12,CC1=COC(OC2OC(CO)C(O)C(O)C2O)C2C(CO)CC(OC(=O)/C=C/c3ccc(O)cc3)C12 (stereo unspecified),-16.6% [at 25.3 µM]
13,COc1cccc(OC)c1-c1ccc(C[C@H](NC(=O)c2c(Cl)cccc2Cl)C(=O)O)cc1,13.9%
14,C/C=C/C(=O)OC1/C=C/C(O)C(OC(C)=O)CCC(=O)OC1C (stereo unspecified),1.07% [at 38.5 µM]
15,CC1(C)[C@H]2C[C@H](C/C=C\CCCC(=O)O)[C@@H](NC(=O)c3csc4ccc(O)cc34)[C@@H]1C2,30.6%
16,CC(=O)/C=C/C1C(C)CC(O[C@@H]2O[C@H](CO)[C@@H](O)[C@H](O)[C@H]2O)CC1(C)C (stereo partly specified),6.02% [at 38.5 µM]
17,COC(=O)c1ccccc1O[C@@H]1O[C@H](CO[C@@H]2OC[C@@H](O)[C@H](O)[C@H]2O)[C@@H](O)[C@H](O)[C@H]1O,7.54% [at 25.3 µM]
18,NC(Cc1c[nH]c2ccc(O)cc12)C(=O)O (stereo unspecified),2.41%
19,CCN=C1N[C@@H]2[C@@H](O)[C@H](O)[C@@H](CO)O[C@@H]2S1,-5.51%
20,O=C(NC1CCN(CC(F)(F)F)CC1)c1ccc(-c2cccc(F)c2)nc1,15.9%
21,COc1cc(/C=C/C(=O)O[C@H]2[C@@H]3C=CO[C@@H](O[C@@H]4O[C@H](CO)[C@@H](O)[C@H](O)[C@H]4O)[C@@H]3[C@@]3(CO)O[C@@H]23)ccc1O,3.44% [at 25.3 µM]
22,C[C@@H]1[C@H](O)[C@@H]2OC(=O)C3=C2[C@H](CCC3)[C@@]12C[C@@H](c1ccoc1)OC2=O,0.509% [at 38.5 µM]
23,CC1OC(OC2CCC3(C)C(CCC4(C)C3C=CC35OCC6(CCC(C)(C)CC63)CCC45C)C2(C)CO)C(OC2OC(CO)C(O)C(O)C2O)C(O)C1OC1OC(CO)C(O)C(O)C1O (stereo unspecified),3.54% [at 11.6 µM]
24,CCC(C)C1NC(=O)C2CCCN2C(=O)C(CC(O)CO)OC(=O)CCNC(=O)C(C)N(C)C(=O)C(C(C)C)N(C)C1=O (stereo unspecified) (cyclo([X13]PI[NMeV][NMeA][βAla]); configuration not given here),-2.82% [at 25.3 µM]
25,CC(O)C(=O)/C=C/C=C/C(=O)OC1C=C2COC(=O)C2(O)C2(C)CCCC(C)(C)C12 (stereo unspecified),1.21% [at 25.3 µM]
26,CC(C)C(O)(CO)CCO[C@@H]1O[C@H](CO[C@H]2OC[C@](O)(CO)[C@H]2O)[C@@H](O)[C@H](O)[C@H]1O (stereo partly specified),8.65% [at 25.3 µM]
27,Nc1ncnc2c1ncn2[C@H]1O[C@@H](C(=O)N2CCN(CC(=O)Nc3cccc4c3CNC4=O)CC2)[C@H](O)[C@@H]1O,15.3%

# Tested on: Es-2
# Experiment: as above
# Conditions: Gynecologic cancer cell panel viability, ATPlite luminescence, 48 h; series mostly up to 57.5 µM; activity change, negative = cytotoxicity: at the top concentration
# In short: as §1
row,Structure (SMILES),"activity change, negative = cytotoxicity"
1,COC(=O)C1=CO[C@@H](O[C@@H]2O[C@H](CO[C@@H]3O[C@H](CO)[C@@H](O)[C@H](O)[C@H]3O)[C@@H](O)[C@H](O)[C@H]2O)[C@@H]2C(CO)=CC[C@H]12,1.45% [at 25.3 µM]
2,CSCC1OC(n2cnc3c(=O)[nH]cnc32)C(O)C1O (stereo unspecified),1.03%
3,COc1cc(C)c(C(=O)OC2C(C)OC(OC3CCC(C)C4C3C=C(C)C3/C(C)=C\CC/C(C)=C/C5(C)C=C(C(=O)O)C(C)CC56OC(=O)/C(=C(\O)C34C)C6=O)C(O)C2O)c(OC)c1 (stereo unspecified),6.73% [at 11.6 µM]
4,OC[C@H]1O[C@@H](OCc2ccccc2)[C@H](O[C@@H]2OC[C@@H](O)[C@H](O)[C@H]2O)[C@@H](O)[C@@H]1O,0.977% [at 25.3 µM]
